# Unmarked numbers belong to inactive results. Inconclusive results are not listed. Entries that show only a call come without a potency. Activity calls are given as the source filed them. Unless noted, calls follow the shape of the dose curve; as a rule, active = well fitted curve in the direction sought with a large enough effect in the repeat runs; inconclusive = weak or mixed curves; inactive = no such curve, though single readings can be large; an effect the other way counts as inactive or inconclusive.
# Experiments:
# [1] = qHTS assay to test for compound auto fluorescence at 535 nm (green) in HEK293 cells (AID 720680)
# [2] = qHTS assay to test for compound auto fluorescence at 460 nm (blue) in HEK293 cell free culture (AID 720681)
# In short: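 Test compounds were pinned into cell-free culture medium (DMEM with 10% FBS) and fluorescence was read directly at Ex/Em 405/460 nm. Signals were expressed as fluorescence equivalents of triamterene, with DMSO vehicle as control.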
# [3] = qHTS assay to test for compound auto fluorescence at 535 nm (green) in HEK293 cell free culture (AID 720682)
# In short: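 Compounds were pin-transferred into cell-free DMEM with 10% FBS, and green fluorescence was read at excitation 485 nm and emission 535 nm. Intensities were expressed as fluorescein-equivalent values.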
# [4] = qHTS assay to test for compound auto fluorescence at 590 nm (red) in HEK293 cell free culture (AID 720683)
# In short: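 Tox21 10K library compounds were pinned into cell-free DMEM with 10% FBS and fluorescence was read at excitation 540 nm. Activity is expressed as Rose Bengal sodium equivalency.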
# [5] = qHTS assay to test for compound auto fluorescence at 590 nm (red) in HepG2 cell free culture (AID 720684)
# In short: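 Red fluorescence (540 nm excitation, 590 nm emission) was measured after compound transfer into cell-free MEM supplemented with 10% FBS. Values are equivalencies against Rose Bengal sodium.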
# [6] = qHTS assay to test for compound auto fluorescence at 460 nm (blue) in HepG2 cell free culture (AID 720685)
# In short: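 Compound (23 nL) or DMSO pinned into cell-free MEM with 10% FBS; blue fluorescence read at 405/460 nm excitation/emission, expressed as auto-fluorescence equivalency to triamterene.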
# [7] = qHTS assay to test for compound auto fluorescence at 535 nm (green) in HepG2 cell free culture (AID 720686)
# [8] = qHTS assay to test for compound auto fluorescence at 460 nm (blue) in HepG2 cells (AID 720687)
# In short: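 Cells (2,000/well in MEM with 10% FBS) attached overnight at 37 C, then were exposed to compound or DMSO for 1 hr at 37 C, 5% CO2. Fluorescence read at Ex/Em 405/460 nm, expressed as triamterene-equivalent signal.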
# [9] = target: Glucocorticoid receptor (Homo sapiens) (UniProt P04150); assay: qHTS assay to identify small molecule agonists of the glucocorticoid receptor (GR) signaling pathway (AID 720691; active = well fitted activation curve with a large enough effect in the signal ratio in the repeat runs, not every such curve was filed as active; the % refers to the signal ratio)
# In short: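 Agonist mode in a HeLa line carrying a GRE-controlled beta-lactamase reporter. Compounds act for 18 h at 37 C before a 2 h room-temperature FRET substrate step and fluorescence reading.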
# [10] = target: Glucocorticoid receptor (Homo sapiens) (UniProt P04150); assay: qHTS assay to identify small molecule antagonists of the glucocorticoid receptor (GR) signaling pathway (AID 720692; active = well fitted inhibition curve with a large enough effect in the signal ratio in the repeat runs, not every such curve was filed as active; the % refers to the signal ratio; also: potency is read from the fitted curve at half-maximal effect)
# In short: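 Cells plated, rested 4 h at 37 C/5% CO2; compounds in DMSO pin-transferred; dexamethasone added to 5 nM final; 18 h at 37 C; B/G FRET substrate added, 2 h room temperature; fluorescence measured.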
# [11] = qHTS assay to identify small molecule antagonists of the glucocorticoid receptor (GR) signaling pathway - cell viability counter screen (AID 720693); also: nearly all actives have a fitted effect of over 55% in size; also: potency is read from the fitted curve at half-maximal effect
# [12] = qHTS assay for identifying genotoxic compounds that show differential cytotoxicity against isogenic chicken DT40 cell lines with known DNA damage response pathways - wild type cell line (AID 743012); also: nearly all actives have a fitted effect of over 60% in size; also: potency is read from the fitted curve at half-maximal effect
# In short: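 Cells (DT40 wild type, 300/well) are treated with DMSO-dissolved compounds after a ~0.5 h pre-incubation and kept 40 h at 37 C/5% CO2. Viability is then measured by CellTiter-Glo luminescence following 30 min at room temperature.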
# [13] = qHTS assay for identifying genotoxic compounds that show differential cytotoxicity against isogenic chicken DT40 cell lines with known DNA damage response pathways - Rev3 mutant cell line (AID 743014); also: nearly all actives have a fitted effect of over 55% in size; also: potency is read from the fitted curve at half-maximal effect
# [14] = qHTS assay for identifying genotoxic compounds that show differential cytotoxicity against isogenic chicken DT40 cell lines with known DNA damage response pathways - Rad54/Ku70 mutant cell line (AID 743015); also: nearly all actives have a fitted effect of over 60% in size; also: potency is read from the fitted curve at half-maximal effect
# [15] = qHTS assay to identify small molecule antagonists of the androgen receptor (AR) signaling pathway - cell viability counter screen (AID 743033; also: nearly all actives have a fitted effect of over 45% in size; also: potency is read from the fitted curve at half-maximal effect)
# [16] = qHTS assay to identify small molecule antagonists of the androgen receptor (AR) signaling pathway using the MDA cell line - cell viability counter screen (AID 743041; also: nearly all actives have a fitted effect of over 45% in size; also: potency is read from the fitted curve at half-maximal effect)
# In short: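 MDA-kb2 AR-luc human breast carcinoma cells (MMTV-luciferase, AR/GR responsive) were treated with compounds plus R1881 agonist for 16 h at 37 °C. Viability was read as CellTiter-Fluor fluorescence in the same wells as the reporter assay.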
# [17] = qHTS assay to identify small molecule antagonists of the thyroid receptor (TR) signaling pathway - cell viability counter screen (AID 743064); also: nearly all actives have a fitted effect of over 50% in size; also: potency is read from the fitted curve at half-maximal effect
# In short: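 In-well cytotoxicity read by CellTiter-Fluor (30 min, 37 C) following 23.5 h exposure of GH3 cells bearing a TRE-luciferase sensor. Compounds were added alongside 1 nM (final) T3 to drive TR transactivation.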
# [18] = target: Androgen receptor (Homo sapiens) (UniProt P10275); assay: qHTS assay to identify small molecule antagonists of the androgen receptor (AR) signaling pathway (AID 743035; active = well fitted inhibition curve with a large enough effect in the signal ratio in the repeat runs, not every such curve was filed as active; the % refers to the signal ratio)
# In short: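 Antagonism is scored as loss of R1881-driven beta-lactamase reporter expression in HEK293 cells carrying the reporter under a UAS element, after 16 h co-treatment at 37C and a 2 h room-temperature FRET substrate read.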
# [19] = target: Androgen receptor (Homo sapiens) (UniProt P10275); assay: qHTS assay to identify small molecule agonists of the androgen receptor (AR) signaling pathway using the MDA cell line (AID 743040; also: nearly all actives have a fitted effect of over 20% in size)
# In short: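 MDA-kb2 breast carcinoma cells stably carrying an MMTV-driven luciferase reporter (AR- and GR-responsive) were seeded and held 5 h at 37C, 0% CO2, then exposed to compounds in DMSO for 16 h. Luminescence was read 30 min after ONE-Glo addition.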
# [20] = target: Androgen receptor (Homo sapiens) (UniProt P10275); assay: qHTS assay to identify small molecule antagonists of the androgen receptor (AR) signaling pathway using the MDA cell line (AID 743042; also: nearly all actives have a fitted effect of over 55% in size)
# In short: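 MDA-kb2 cells (human breast carcinoma, stably carrying an MMTV-luciferase reporter responsive to AR and GR) were plated at 3,000 cells/well and preincubated 5 hr at 37C, then given compound plus R1881 agonist for 16 h. ONE-Glo luminescence was read.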
# Chain of Androgen receptor (Homo sapiens) (P10275 whole entry, looked up): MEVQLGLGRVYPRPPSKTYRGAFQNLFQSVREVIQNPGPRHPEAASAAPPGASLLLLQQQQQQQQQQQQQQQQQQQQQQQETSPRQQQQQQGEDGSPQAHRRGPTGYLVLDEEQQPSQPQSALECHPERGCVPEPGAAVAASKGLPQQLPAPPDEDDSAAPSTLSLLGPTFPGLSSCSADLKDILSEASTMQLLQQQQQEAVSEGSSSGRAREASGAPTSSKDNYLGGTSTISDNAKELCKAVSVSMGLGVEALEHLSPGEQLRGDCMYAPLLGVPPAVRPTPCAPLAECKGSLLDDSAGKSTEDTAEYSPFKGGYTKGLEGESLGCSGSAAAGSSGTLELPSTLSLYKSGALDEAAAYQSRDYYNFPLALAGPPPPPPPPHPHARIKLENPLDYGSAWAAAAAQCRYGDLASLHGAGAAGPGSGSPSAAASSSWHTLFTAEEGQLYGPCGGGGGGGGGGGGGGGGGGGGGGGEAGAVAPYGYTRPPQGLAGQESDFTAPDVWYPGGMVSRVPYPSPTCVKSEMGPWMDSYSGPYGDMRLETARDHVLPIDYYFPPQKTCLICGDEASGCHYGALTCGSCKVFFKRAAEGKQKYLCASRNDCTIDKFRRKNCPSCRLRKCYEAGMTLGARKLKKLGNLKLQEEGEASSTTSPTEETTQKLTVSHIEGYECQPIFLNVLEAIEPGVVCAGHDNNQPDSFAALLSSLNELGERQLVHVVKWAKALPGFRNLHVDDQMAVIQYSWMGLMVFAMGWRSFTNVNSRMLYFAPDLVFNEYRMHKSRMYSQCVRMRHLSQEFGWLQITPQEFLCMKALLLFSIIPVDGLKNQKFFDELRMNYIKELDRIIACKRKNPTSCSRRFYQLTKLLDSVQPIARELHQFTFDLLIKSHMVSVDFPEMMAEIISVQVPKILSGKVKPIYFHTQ
# Chain of Glucocorticoid receptor (Homo sapiens) (P04150 whole entry, looked up): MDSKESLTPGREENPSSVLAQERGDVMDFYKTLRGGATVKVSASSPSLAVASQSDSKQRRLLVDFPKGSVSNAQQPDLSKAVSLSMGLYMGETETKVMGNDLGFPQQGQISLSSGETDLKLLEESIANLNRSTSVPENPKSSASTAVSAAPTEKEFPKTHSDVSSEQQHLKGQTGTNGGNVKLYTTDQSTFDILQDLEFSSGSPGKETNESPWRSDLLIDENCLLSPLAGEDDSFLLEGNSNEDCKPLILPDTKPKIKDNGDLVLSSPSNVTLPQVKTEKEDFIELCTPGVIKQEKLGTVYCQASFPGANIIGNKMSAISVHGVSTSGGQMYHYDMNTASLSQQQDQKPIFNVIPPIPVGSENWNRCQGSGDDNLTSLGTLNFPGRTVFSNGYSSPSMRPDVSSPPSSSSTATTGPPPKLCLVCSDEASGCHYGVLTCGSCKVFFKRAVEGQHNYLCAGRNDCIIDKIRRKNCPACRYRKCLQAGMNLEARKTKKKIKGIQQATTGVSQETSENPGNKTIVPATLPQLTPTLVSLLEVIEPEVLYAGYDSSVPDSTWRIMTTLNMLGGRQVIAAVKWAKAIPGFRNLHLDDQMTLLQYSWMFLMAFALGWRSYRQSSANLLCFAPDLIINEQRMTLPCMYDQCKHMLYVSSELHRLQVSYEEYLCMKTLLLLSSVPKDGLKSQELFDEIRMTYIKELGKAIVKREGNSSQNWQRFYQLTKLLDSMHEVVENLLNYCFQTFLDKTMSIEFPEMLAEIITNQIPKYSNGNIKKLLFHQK
smiles,measurement,setting,value
c1ccc(COCc2ccccc2)cc1,outcome,[1],inactive
same,Potency,[2],inactive
same,outcome,[3],inactive
same,outcome,[4],inactive
same,outcome,[5],inactive
same,Potency,[6],inactive
same,outcome,[7],inactive
same,Potency,[8],inactive
same,Potency,[9],inactive
same,Potency,[10],inactive
same,Potency,[11],inactive
same,Potency,[12],inactive
same,Potency,[13],inactive
same,Potency,[14],inactive
same,Potency,[15],inactive
same,Potency,[16],inactive
CC1CN(c2cc3c(cc2F)c(=O)c(C(=O)O)cn3-c2ccc(F)cc2F)CCN1 (centres undefined),outcome,[1],inactive
same,Potency,[2],inactive
same,outcome,[3],inactive
same,outcome,[4],inactive
same,outcome,[5],inactive
same,Potency,[6],inactive
same,outcome,[7],inactive
same,Potency,[8],inactive
same,Potency,[9],inactive
same,Potency,[10],inactive
same,Potency,[11],inactive
same,Potency,[12],inactive
same,Potency,[13],inactive
same,Potency,[14],inactive
same,Potency,[15],inactive
same,Potency,[16],inactive
same,Potency,[17],inactive
CN1CCCN=C1/C=C/c1cccs1,outcome,[1],inactive
same,Potency,[2],inactive
same,outcome,[3],inactive
same,outcome,[4],inactive
same,outcome,[5],inactive
same,Potency,[6],inactive
same,outcome,[7],inactive
same,Potency,[8],inactive
same,Potency,[9],inactive
same,Potency,[10],inactive
same,Potency,[11],inactive
same,Potency,[12],inactive
same,Potency,[13],inactive
same,Potency,[14],inactive
same,Potency,[15],inactive
same,Potency,[16],inactive
CCCC1C(CC)=CC(CC)=CN1c1ccccc1 (centres undefined),outcome,[1],inactive
same,Potency,[2],inactive
same,outcome,[3],inactive
same,outcome,[4],inactive
same,outcome,[5],inactive
same,Potency,[6],inactive
same,outcome,[7],inactive
same,Potency,[8],inactive
same,Potency,[9],inactive
same,Potency,[10],49 µM (active)
same,Potency,[11],inactive
same,Potency,[12],2.73 µM (active)
same,Potency,[13],2.17 µM (active)
same,Potency,[14],1.93 µM (active)
same,Potency,[15],inactive
same,Potency,[16],54.5 µM (active)
same,Potency,[17],inactive
O=C(NCCCN1CCOCC1)c1ccc(Cl)cc1,outcome,[1],inactive
same,Potency,[2],inactive
same,outcome,[3],inactive
same,outcome,[4],inactive
same,outcome,[5],inactive
same,Potency,[6],inactive
same,outcome,[7],inactive
same,Potency,[8],inactive
same,Potency,[9],inactive
same,Potency,[10],inactive
same,Potency,[11],inactive
same,Potency,[12],inactive
same,Potency,[13],inactive
same,Potency,[14],inactive
same,Potency,[15],inactive
same,Potency,[16],inactive
same,Potency,[17],inactive
C=C(C)C(=O)OCCOC(=O)CC(C)=O,outcome,[1],inactive
same,Potency,[2],inactive
same,outcome,[3],inactive
same,outcome,[4],inactive
same,outcome,[5],inactive
same,Potency,[6],inactive
same,outcome,[7],inactive
same,Potency,[8],inactive
same,Potency,[9],inactive
same,Potency,[10],inactive
same,Potency,[11],inactive
same,Potency,[12],inactive
same,Potency,[13],inactive
same,Potency,[14],inactive
same,Potency,[15],inactive
same,Potency,[16],inactive
CC1CC(O)CC(C)(C)C1 (centres undefined),outcome,[1],inactive
same,Potency,[2],inactive
same,outcome,[3],inactive
same,outcome,[4],inactive
same,outcome,[5],inactive
same,Potency,[6],inactive
same,outcome,[7],inactive
same,Potency,[8],inactive
same,Potency,[9],inactive
same,Potency,[10],inactive
same,Potency,[11],inactive
same,Potency,[12],inactive
same,Potency,[13],inactive
same,Potency,[14],inactive
same,Potency,[15],inactive
same,Potency,[16],inactive
same,Potency,[17],inactive
O=C(CCCN1CCC(O)(c2ccc(Br)cc2)CC1)c1ccc(F)cc1,"fluorescence, % of fluorescein",[1],-0.0174% [at 18.6 µM]
same,"fluorescence, % of fluorescent control",[2],0.0856% [at 18.6 µM]
same,activity change,[3],0.0165% [at 18.6 µM]
same,"fluorescence, % of fluorescent control",[4],0.118% [at 18.6 µM]
same,"fluorescence, % of Rose Bengal",[5],-0.294% [at 18.6 µM]
same,"fluorescence, % of fluorescent control",[6],0.0015% [at 18.6 µM]
same,"fluorescence, % of fluorescein control",[7],-0.0224% [at 18.6 µM]
same,"fluorescence, % of fluorescent control",[8],0.0362% [at 18.6 µM]
same,Potency,[9],inactive
same,Potency,[10],inactive
same,Potency,[11],inactive
same,Potency,[12],5.07 µM (active)
same,Potency,[13],2.85 µM (active)
same,Potency,[14],4.52 µM (active)
same,Potency,[15],inactive
same,Potency,[16],inactive
O=c1[nH]c2ccc(S(=O)CCN3CCC(Cc4ccc(F)cc4)CC3)cc2o1 (centres undefined),outcome,[1],inactive
same,Potency,[2],inactive
same,outcome,[3],inactive
same,outcome,[4],inactive
same,outcome,[5],inactive
same,Potency,[6],inactive
same,outcome,[7],inactive
same,Potency,[8],inactive
same,Potency,[9],inactive
same,Potency,[10],inactive
same,Potency,[11],inactive
same,Potency,[12],13.7 µM (active)
same,Potency,[13],4.33 µM (active)
same,Potency,[14],6.86 µM (active)
same,Potency,[15],inactive
same,Potency,[16],inactive
same,Potency,[17],inactive
CCC(C(=O)OCCN(CC)CC)c1ccccc1 (centres undefined),outcome,[1],inactive
same,Potency,[2],inactive
same,outcome,[3],inactive
same,outcome,[4],inactive
same,outcome,[5],inactive
same,Potency,[6],inactive
same,outcome,[7],inactive
same,Potency,[8],inactive
same,Potency,[9],inactive
same,Potency,[10],inactive
same,Potency,[11],inactive
same,Potency,[12],inactive
same,Potency,[15],inactive
same,Potency,[18],inactive
same,Potency,[19],inactive
same,Potency,[16],inactive
same,Potency,[20],inactive
same,Potency,[17],inactive
CO[C@@]12[C@H](COC(N)=O)C3=C(C(=O)C(C)=C(N)C3=O)N1C[C@@H]1N[C@@H]12,outcome,[1],inactive
same,Potency,[2],inactive
same,outcome,[3],inactive
same,outcome,[4],inactive
same,outcome,[5],inactive
same,Potency,[6],inactive
same,outcome,[7],inactive
same,Potency,[8],inactive
same,Potency,[9],inactive
same,Potency,[10],21.3 µM (active)
same,Potency,[11],23.9 µM (active)
same,Potency,[15],inactive
same,Potency,[17],2.37 µM (active)
CC(C)=CC=O,outcome,[1],inactive
same,Potency,[2],inactive
same,outcome,[3],inactive
same,outcome,[4],inactive
same,outcome,[5],inactive
same,Potency,[6],inactive
same,outcome,[7],inactive
same,Potency,[8],inactive
same,Potency,[9],inactive
same,Potency,[11],inactive
same,Potency,[12],inactive
same,Potency,[13],inactive
same,Potency,[14],inactive
same,Potency,[15],inactive
same,Potency,[18],inactive
same,Potency,[19],inactive
same,Potency,[16],inactive
same,Potency,[17],inactive
CC1CC(=O)NN=C1c1ccc(NCC(C)(C)NCC(O)COc2cc(Cl)ccc2C#N)cc1 (centres undefined),outcome,[1],inactive
same,Potency,[2],inactive
same,outcome,[3],inactive
same,outcome,[4],inactive
same,outcome,[5],inactive
same,Potency,[6],inactive
same,outcome,[7],inactive
same,Potency,[8],inactive
same,Potency,[9],inactive
same,Potency,[10],inactive
same,Potency,[11],inactive
same,Potency,[12],0.668 µM (active)
same,Potency,[13],0.376 µM (active)
same,Potency,[15],inactive
same,Potency,[16],inactive
same,Potency,[17],inactive
Cc1nccn1-c1ccc(Sc2cccc(C3(C(N)=O)CCOCC3)c2)cc1,outcome,[1],inactive
same,Potency,[2],inactive
same,outcome,[3],inactive
same,outcome,[4],inactive
same,outcome,[5],inactive
same,Potency,[6],inactive
same,outcome,[7],inactive
same,Potency,[8],inactive
same,Potency,[9],inactive
same,Potency,[10],24.5 µM (active)
same,Potency,[12],0.77 µM (active)
same,Potency,[13],1.54 µM (active)
same,Potency,[15],4.9 µM (active)
same,Potency,[16],15.4 µM (active)
same,Potency,[17],27.3 µM (active)
